In the library only some 4.3% were active in any assay of this set; here they are far more common.
NadD inh: blocks S. aureus nicotinate mononucleotide adenylyltransferase; AID 602399; purified NadD enzyme, colorimetric absorbance read-out; inhibition, % at 20 µM; actives 0.78% (n = 360,000); in the data active means inhibition above about 26%
FAS TE block: inhibitors of human fatty acid synthase thioesterase domain | recombinant FAS-TE, OMFH fluorogenic substrate, fluorescence endpoint | inhibition, % at 15 µM | actives 0.67% (n = 360,000) | AID 602261;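 active means compounds whose normalised, plate-corrected inhibition of enzyme fluorescence in the single-dose primary screen is 50% or more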;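 further: 0% = DMSO with enzyme and 100% = substrate without enzyme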
Target sequence (P49327 whole entry, looked up, the tested form may be a part): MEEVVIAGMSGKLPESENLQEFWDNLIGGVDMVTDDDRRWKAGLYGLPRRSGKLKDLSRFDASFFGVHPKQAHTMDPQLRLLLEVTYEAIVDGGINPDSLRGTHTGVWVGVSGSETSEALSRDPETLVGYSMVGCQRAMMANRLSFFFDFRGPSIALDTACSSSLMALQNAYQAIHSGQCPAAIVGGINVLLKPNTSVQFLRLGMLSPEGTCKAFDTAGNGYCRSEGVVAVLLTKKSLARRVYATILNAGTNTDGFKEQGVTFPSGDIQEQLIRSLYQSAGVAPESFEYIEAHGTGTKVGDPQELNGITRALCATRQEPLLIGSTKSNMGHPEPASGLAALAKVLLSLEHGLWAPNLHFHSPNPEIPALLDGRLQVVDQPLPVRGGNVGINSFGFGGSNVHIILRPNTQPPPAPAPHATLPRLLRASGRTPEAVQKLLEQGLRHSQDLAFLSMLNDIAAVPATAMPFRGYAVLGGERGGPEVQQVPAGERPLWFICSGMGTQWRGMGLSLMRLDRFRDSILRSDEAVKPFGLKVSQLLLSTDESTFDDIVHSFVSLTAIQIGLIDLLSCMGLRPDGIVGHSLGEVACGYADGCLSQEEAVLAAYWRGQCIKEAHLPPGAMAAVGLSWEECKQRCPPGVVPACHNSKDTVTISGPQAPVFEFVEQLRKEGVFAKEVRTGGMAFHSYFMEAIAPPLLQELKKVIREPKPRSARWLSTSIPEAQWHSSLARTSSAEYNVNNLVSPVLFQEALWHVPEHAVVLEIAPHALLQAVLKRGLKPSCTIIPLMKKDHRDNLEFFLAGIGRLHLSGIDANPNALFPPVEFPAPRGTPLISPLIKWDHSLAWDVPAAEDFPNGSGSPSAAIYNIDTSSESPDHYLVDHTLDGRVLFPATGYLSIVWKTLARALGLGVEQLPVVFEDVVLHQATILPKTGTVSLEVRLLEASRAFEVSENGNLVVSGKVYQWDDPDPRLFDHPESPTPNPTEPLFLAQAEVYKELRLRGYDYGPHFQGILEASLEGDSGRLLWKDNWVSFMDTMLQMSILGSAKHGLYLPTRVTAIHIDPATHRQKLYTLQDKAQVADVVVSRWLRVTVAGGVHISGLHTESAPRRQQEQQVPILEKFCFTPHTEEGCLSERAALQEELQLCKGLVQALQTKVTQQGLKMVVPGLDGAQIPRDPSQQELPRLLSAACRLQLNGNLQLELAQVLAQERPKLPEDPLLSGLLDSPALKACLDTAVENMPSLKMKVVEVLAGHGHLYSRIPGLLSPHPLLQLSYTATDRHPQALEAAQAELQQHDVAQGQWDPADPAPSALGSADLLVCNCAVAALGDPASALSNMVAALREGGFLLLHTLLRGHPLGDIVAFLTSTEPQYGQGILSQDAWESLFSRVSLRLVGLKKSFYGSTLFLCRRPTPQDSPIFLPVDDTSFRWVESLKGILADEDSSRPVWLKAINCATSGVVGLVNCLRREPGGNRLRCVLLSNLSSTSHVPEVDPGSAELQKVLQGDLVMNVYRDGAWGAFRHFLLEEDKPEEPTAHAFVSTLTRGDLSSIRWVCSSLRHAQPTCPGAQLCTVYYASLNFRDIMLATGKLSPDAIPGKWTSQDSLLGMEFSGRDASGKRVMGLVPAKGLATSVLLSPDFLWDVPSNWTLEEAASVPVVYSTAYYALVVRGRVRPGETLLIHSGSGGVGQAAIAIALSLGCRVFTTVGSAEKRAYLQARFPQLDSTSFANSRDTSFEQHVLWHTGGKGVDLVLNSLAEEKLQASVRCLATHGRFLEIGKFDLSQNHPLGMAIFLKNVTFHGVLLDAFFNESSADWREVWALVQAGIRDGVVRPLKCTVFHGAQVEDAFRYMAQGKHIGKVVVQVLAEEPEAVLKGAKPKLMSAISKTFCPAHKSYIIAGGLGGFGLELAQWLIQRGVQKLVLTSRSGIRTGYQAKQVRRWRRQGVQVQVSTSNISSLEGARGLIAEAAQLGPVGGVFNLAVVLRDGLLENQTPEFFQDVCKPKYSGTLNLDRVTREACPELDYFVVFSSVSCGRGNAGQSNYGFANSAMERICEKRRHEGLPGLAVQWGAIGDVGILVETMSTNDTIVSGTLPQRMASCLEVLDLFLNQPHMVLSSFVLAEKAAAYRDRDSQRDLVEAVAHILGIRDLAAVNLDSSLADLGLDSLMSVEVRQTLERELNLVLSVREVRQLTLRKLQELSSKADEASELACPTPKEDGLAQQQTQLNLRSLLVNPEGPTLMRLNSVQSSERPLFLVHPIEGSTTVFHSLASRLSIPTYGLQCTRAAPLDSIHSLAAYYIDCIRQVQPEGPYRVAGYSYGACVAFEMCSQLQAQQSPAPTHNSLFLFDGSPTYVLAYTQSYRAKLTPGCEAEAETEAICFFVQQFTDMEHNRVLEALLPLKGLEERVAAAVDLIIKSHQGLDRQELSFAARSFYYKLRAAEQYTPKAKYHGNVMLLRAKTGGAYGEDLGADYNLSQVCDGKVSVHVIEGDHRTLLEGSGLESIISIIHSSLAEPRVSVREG
rCAG RNA binder: binds r(CAG) RNA repeats; r(CAG) RNA repeat, TO-PRO-1 dye displacement fluorescence; actives 1.3% (n = 370,000); inhibition, % at 3 µM;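 active means inhibition above the plate cutoff, the mean of all test compounds on that plate plus 3 SD, cut at about 35% in these data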;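 further: 0% = DMSO alone and 100% = 100 µM mitoxantrone as full dye displacement; higher means more dye released from RNA so lower well fluorescence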
GRIN3A LBD mod: modulates the human NR3A ligand-binding domain | AID 1259313 | NR3A LBD differential scanning fluorimetry, Tm shift; 0% = protein alone, 100% = glycine-bound protein | Tm shift relative to glycine control, % at 25 µM | actives 2.5% (n = 340,000);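 active means melting temperature shift of at least 10% of the positive control shift, at one fixed dose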
rCAG binder conf: r(CAG) RNA repeat binding, confirmation; shares compounds with rCAG RNA binder; TO-PRO-1 dye displacement fluorescence; inhibition, % at 3 µM; actives 70% (n = 4,300); AID 652065;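 active means inhibition above a per-plate cutoff, the mean inhibition of sample wells plus 3 SD, cut at about 35% in these data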;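 further: loss of TO-PRO-1 fluorescence as compound displaces dye from 1x1 AA loop RNA; 0% = DMSO only wells and 100% = 100 µM mitoxantrone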
DNA CAG counter: counter-screen for rCAG RNA binders: DNA CAG dye complex inhibitors. shares compounds with rCAG RNA binder. d(CAG) DNA oligo TO-PRO-1 dye displacement, fluorescence. inhibition, % at 3 µM. actives 94% (n = 4,300). AID 652068;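 active means inhibition above its plate's cutoff, the mean test-well inhibition plus 3 SD, cut at about 4.8% in these data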;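 further: 0% = DNA dye mix with DMSO and 100% = 100 µM mitoxantrone; hits displace the dye from DNA and so lower well fluorescence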
An asterisk follows results filed as active.

COc1ccc(S(=O)(=O)Nc2cc(Sc3ncn[nH]3)c(O)c3ccccc23)cc1 was read as rCAG RNA binder 42.6*, rCAG binder conf 23.9 and DNA CAG counter 9.8*.
Screening Cc1ccc2nc(SCC(=O)N3N=C(c4cccs4)CC3c3ccc(F)cc3)nc(=O)n2c1 (configuration not stated) returned NadD inh 16.9, FAS TE block 41.9 and rCAG RNA binder 6.6.
Screening COc1cc(OC)cc(C(=O)Nc2ccc(S(=O)(=O)Nc3cnc4ccccc4n3)cc2)c1 returned NadD inh -2.2, FAS TE block -0.4, rCAG RNA binder 64.1*, GRIN3A LBD mod -0.1, rCAG binder conf 58.7* and DNA CAG counter 15.2*.
`CN(C)c1ccc(CN(C(=O)COc2ccc(Br)cc2)C2CCS(=O)(=O)C2)cc1` (configuration not stated) gave NadD inh 3.8, FAS TE block 20.5, rCAG RNA binder 2.7 and GRIN3A LBD mod 0.1.
`Cc1cc(N2C(=O)C(O)=C(C(=O)c3ccco3)C2c2cccc(Oc3ccccc3)c2)no1` (configuration not stated) gave NadD inh 15.8, FAS TE block 6.7, rCAG RNA binder 57.7*, GRIN3A LBD mod -8.9, rCAG binder conf 59.0* and DNA CAG counter 21.2*.
CCOc1cc(/C=C(/NC(C)=O)C(=O)O)cc(Cl)c1OCc1ccc(Br)cc1 was read as NadD inh -5.4, FAS TE block -0.9, rCAG RNA binder 43.4*, GRIN3A LBD mod -0.8, rCAG binder conf 32.8 and DNA CAG counter 6.7*.
Screening COC1=C/C(=C/c2c(N)n3nc(-c4ccc(C)cc4)sc3nc2=O)C=CC1=O returned NadD inh 35.4*, FAS TE block -5.3, rCAG RNA binder 62.6*, GRIN3A LBD mod 6.9, rCAG binder conf 58.8* and DNA CAG counter 19.1*.
Screening Cc1cc(Cl)n2ncc(-c3ccccc3)c2n1 returned NadD inh -0.5, FAS TE block 11.0, rCAG RNA binder 5.0 and GRIN3A LBD mod -0.3.
Cc1cccc(NC(=O)CSc2ncnc3sc4c(c23)CCCC4)c1 was read as rCAG RNA binder 5.9.
For O=[N+]([O-])c1c(NCCCO)cc(SCc2ccco2)c2nonc12 the results were NadD inh 1.3, FAS TE block 15.5, rCAG RNA binder 47.3*, GRIN3A LBD mod -4.9, rCAG binder conf 6.0 and DNA CAG counter 2.1.
`O=C(O)COc1ccccc1/C=N/NC(=O)c1cc(-c2ccc(F)cc2)nc2ccccc12` gave NadD inh 7.4, FAS TE block 2.4, rCAG RNA binder 54.8*, GRIN3A LBD mod -2.2, rCAG binder conf 42.9* and DNA CAG counter 11.8*.
Screening COc1cc(/C=C2\C(=N)N3N=C(S(C)(=O)=O)SC3=NC2=O)cc(OC)c1OCCOc1ccccc1C returned NadD inh 25.6*, FAS TE block 10.3, rCAG RNA binder 55.5*, GRIN3A LBD mod 32.6*, rCAG binder conf 92.5* and DNA CAG counter 81.3*.
For Cc1cc(NS(=O)(=O)c2ccc(NC(=O)COc3ccc(Cl)c(C)c3)cc2)no1 the results were NadD inh 3.9, FAS TE block -2.2, rCAG RNA binder 41.4*, GRIN3A LBD mod -17.4, rCAG binder conf 32.2 and DNA CAG counter 8.3*.
Screening CN(Cc1ccccc1F)C(=O)C1CCCN(c2ncccn2)C1 (configuration not stated) returned rCAG RNA binder -1.6.
O=C(CCC(=O)c1ccc(F)cc1)Nc1cccc(C(F)(F)F)c1 was read as NadD inh -5.4, FAS TE block 7.5, rCAG RNA binder 2.5 and GRIN3A LBD mod -13.4.
`Cc1nn(-c2ccccc2)c2c1C(c1ccc(Cl)cc1)N(c1ccccc1)C(=O)N2` (configuration not stated) gave NadD inh 15.2, FAS TE block 26.7, rCAG RNA binder 2.9 and GRIN3A LBD mod -1.0.
Cc1ccc2c(C)c(C(=O)Nc3ccc(S(=O)(=O)Nc4onc(C)c4C)cc3)oc2c1 was read as NadD inh 2.3, FAS TE block -0.2, rCAG RNA binder 78.9*, GRIN3A LBD mod -0.8, rCAG binder conf 74.5* and DNA CAG counter 39.8*.
`O=C(O)c1cccc(NC(=O)c2cn(-c3ccccc3)nc2-c2cccc(Br)c2)c1` gave NadD inh 8.0, FAS TE block 14.3, rCAG RNA binder 86.5*, GRIN3A LBD mod 14.8*, rCAG binder conf 81.7* and DNA CAG counter 50.0*.
Screening O=C(Nc1ccc([N+](=O)[O-])cn1)c1cc(-c2cccc(Br)c2)nc2ccccc12 returned NadD inh 23.5, FAS TE block 33.5, rCAG RNA binder 3.4 and GRIN3A LBD mod -5.2.

Screening data as filed in PubChem BioAssay.
